Measured values taken from article PMC11006913.

Experiments:
Assay in all cases: PBM; 200 nM protein, PBS
Conditions in all cases: dsDNA, one strand shown
HESX1 [1] = biological target: HESX1 (Homo sapiens, UniProt Q9UBX0 95-180, R165K)
HOXB4 [2] = biological target: HOXB4 (Homo sapiens, UniProt P17483 148-234)
SHOX [3] = biological target: SHOX (Homo sapiens, UniProt O15266 103-189)
HESX1 [4] = biological target: HESX1 (Homo sapiens, UniProt Q9UBX0 95-180)
HOXA4 = HOXA4 (Homo sapiens, UniProt Q00056 201-287, R217L)
Chain of HOXA4 (Q00056 201-287 R217L): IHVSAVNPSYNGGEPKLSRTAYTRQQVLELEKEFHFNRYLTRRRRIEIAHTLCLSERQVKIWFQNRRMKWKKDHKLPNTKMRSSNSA

HOXB4 [5] = biological target: HOXB4 (Homo sapiens, UniProt P17483 148-234, V174I)
Chain of HOXB4 (Homo sapiens, UniProt P17483 148-234, V174I) (P17483 148-234 V174I): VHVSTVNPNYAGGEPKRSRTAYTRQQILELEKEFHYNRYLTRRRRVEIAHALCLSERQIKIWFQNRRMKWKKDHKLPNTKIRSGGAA

MSX2 [6] = biological target: MSX2 (Homo sapiens, UniProt P35548 130-214, R199I)
Chain of MSX2 (Homo sapiens, UniProt P35548 130-214, R199I) (P35548 130-214 R199I): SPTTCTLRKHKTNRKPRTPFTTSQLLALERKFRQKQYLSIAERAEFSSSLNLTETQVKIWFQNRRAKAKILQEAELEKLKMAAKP

ALX3 [7] = biological target: ALX3 (Homo sapiens, UniProt O95076 139-225, N203Q)
Chain of ALX3 (Homo sapiens, UniProt O95076 139-225, N203Q) (O95076 139-225 N203Q): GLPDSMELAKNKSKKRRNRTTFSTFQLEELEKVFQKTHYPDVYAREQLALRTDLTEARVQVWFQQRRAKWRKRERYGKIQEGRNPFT

SHOX [8] = biological target: SHOX (Homo sapiens, UniProt O15266 103-189, R173C)
Chain of SHOX (Homo sapiens, UniProt O15266 103-189, R173C) (O15266 103-189 R173C): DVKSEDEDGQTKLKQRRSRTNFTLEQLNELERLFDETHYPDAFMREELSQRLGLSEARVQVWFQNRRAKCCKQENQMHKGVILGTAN

ALX3 [9] = biological target: ALX3 (Homo sapiens, UniProt O95076 139-225)
Chain of ALX3 (Homo sapiens, UniProt O95076 139-225) (O95076 139-225): as the sequence (O95076 139-225 N203Q) above, with Q65N counted along it

PROP1 [10] = biological target: PROP1 (Homo sapiens, UniProt O75360 56-141)
Chain of PROP1 (Homo sapiens, UniProt O75360 56-141) (O75360 56-141): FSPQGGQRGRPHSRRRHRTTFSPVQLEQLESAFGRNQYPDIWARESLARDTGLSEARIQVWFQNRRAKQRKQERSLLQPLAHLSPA

HESX1 [11] = biological target: HESX1 (Homo sapiens, UniProt Q9UBX0 95-180, R109Q)
Chain of HESX1 (Homo sapiens, UniProt Q9UBX0 95-180, R109Q) (Q9UBX0 95-180 R109Q): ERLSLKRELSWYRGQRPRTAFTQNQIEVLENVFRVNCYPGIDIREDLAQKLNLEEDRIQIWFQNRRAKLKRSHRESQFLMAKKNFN

PROP1 [12] = biological target: PROP1 (Homo sapiens, UniProt O75360 56-141, R99H)
Chain of PROP1 (Homo sapiens, UniProt O75360 56-141, R99H) (O75360 56-141 R99H): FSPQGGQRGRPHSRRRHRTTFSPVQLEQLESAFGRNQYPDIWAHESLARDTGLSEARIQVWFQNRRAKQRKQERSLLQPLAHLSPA

ALX3 [13] = biological target: ALX3 (Homo sapiens, UniProt O95076 139-225, L168Q)
Chain of ALX3 (Homo sapiens, UniProt O95076 139-225, L168Q) (O95076 139-225 L168Q): as the sequence (O95076 139-225 N203Q) above, with L30Q, Q65N counted along it

HESX1 [14] = biological target: HESX1 (Homo sapiens, UniProt Q9UBX0 95-180, P111T)
Chain of HESX1 (Homo sapiens, UniProt Q9UBX0 95-180, P111T) (Q9UBX0 95-180 P111T): as the sequence (Q9UBX0 95-180 R109Q) above, with Q15R, P17T counted along it

ALX3 [15] = biological target: ALX3 (Homo sapiens, UniProt O95076 139-225, L168V)
Chain of ALX3 (Homo sapiens, UniProt O95076 139-225, L168V) (O95076 139-225 L168V): as the sequence (O95076 139-225 N203Q) above, with L30V, Q65N counted along it

PROP1 [16] = biological target: PROP1 (Homo sapiens, UniProt O75360 56-141, F88S)
Chain of PROP1 (Homo sapiens, UniProt O75360 56-141, F88S) (O75360 56-141 F88S): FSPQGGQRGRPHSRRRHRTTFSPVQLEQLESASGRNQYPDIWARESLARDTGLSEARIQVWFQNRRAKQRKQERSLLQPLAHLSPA

MSX2 [17] = biological target: MSX2 (Homo sapiens, UniProt P35548 130-214, F161Y)
Chain of MSX2 (Homo sapiens, UniProt P35548 130-214, F161Y) (P35548 130-214 F161Y): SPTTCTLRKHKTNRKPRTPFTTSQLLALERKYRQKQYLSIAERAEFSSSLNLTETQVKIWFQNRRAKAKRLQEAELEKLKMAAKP

HESX1 [18] = biological target: HESX1 (Homo sapiens, UniProt Q9UBX0 95-180, F115L)
Chain of HESX1 (Homo sapiens, UniProt Q9UBX0 95-180, F115L) (Q9UBX0 95-180 F115L): as the sequence (Q9UBX0 95-180 R109Q) above, with Q15R, F21L counted along it

ALX3 [19] = biological target: ALX3 (Homo sapiens, UniProt O95076 139-225, N203S)
Chain of ALX3 (Homo sapiens, UniProt O95076 139-225, N203S) (O95076 139-225 N203S): as the sequence (O95076 139-225 N203Q) above, with Q65S counted along it

Chain of HOXB4 (Homo sapiens, UniProt P17483 148-234) (P17483 148-234): as the sequence (P17483 148-234 V174I) above, with I27V counted along it
Chain of SHOX (Homo sapiens, UniProt O15266 103-189) (O15266 103-189): as the sequence (O15266 103-189 R173C) above, with C71R counted along it
Chain of HESX1 (Homo sapiens, UniProt Q9UBX0 95-180) (Q9UBX0 95-180): as the sequence (Q9UBX0 95-180 R109Q) above, with Q15R counted along it
Chain of HESX1 (Homo sapiens, UniProt Q9UBX0 95-180, R165K) (Q9UBX0 95-180 R165K): as the sequence (Q9UBX0 95-180 R109Q) above, with Q15R, R71K counted along it

Sequence	binding signal (HESX1 [1])	binding signal (HOXB4 [2])	binding signal (SHOX [3])	binding signal (HESX1 [4])	binding signal (HOXA4)	binding signal (HOXB4 [5])	binding signal (MSX2 [6])	binding signal (ALX3 [7])	binding signal (SHOX [8])	binding signal (ALX3 [9])	binding signal (PROP1 [10])	binding signal (HESX1 [11])	binding signal (PROP1 [12])	binding signal (ALX3 [13])	binding signal (HESX1 [14])	binding signal (ALX3 [15])	binding signal (PROP1 [16])	binding signal (MSX2 [17])	binding signal (HESX1 [18])	binding signal (ALX3 [19])
GTAATTAC	12.5 upbm affinity estimate (log intensity, higher = more binding, comparable within an allelic series)	13.7 upbm affinity estimate (log intensity, higher = more binding, comparable within an allelic series)	12.4 upbm affinity estimate (log intensity, higher = more binding, comparable within an allelic series)	12.6 upbm affinity estimate (log intensity, higher = more binding, comparable within an allelic series)	13.2 upbm affinity estimate (log intensity, higher = more binding, comparable within an allelic series)	14.4 upbm affinity estimate (log intensity, higher = more binding, comparable within an allelic series)	13.2 upbm affinity estimate (log intensity, higher = more binding, comparable within an allelic series)	8.56 upbm affinity estimate (log intensity, higher = more binding, comparable within an allelic series)	9.86 upbm affinity estimate (log intensity, higher = more binding, comparable within an allelic series)	12.7 upbm affinity estimate (log intensity, higher = more binding, comparable within an allelic series)	11.8 upbm affinity estimate (log intensity, higher = more binding, comparable within an allelic series)	9.11 upbm affinity estimate (log intensity, higher = more binding, comparable within an allelic series)	11.6 upbm affinity estimate (log intensity, higher = more binding, comparable within an allelic series)	10.7 upbm affinity estimate (log intensity, higher = more binding, comparable within an allelic series)	11 upbm affinity estimate (log intensity, higher = more binding, comparable within an allelic series)	10.2 upbm affinity estimate (log intensity, higher = more binding, comparable within an allelic series)	8.06 upbm affinity estimate (log intensity, higher = more binding, comparable within an allelic series)	13.9 upbm affinity estimate (log intensity, higher = more binding, comparable within an allelic series)	7.87 upbm affinity estimate (log intensity, higher = more binding, comparable within an allelic series)	8.69 upbm affinity estimate (log intensity, higher = more binding, comparable within an allelic series)
CGTAATTA	12.6 upbm affinity estimate (log intensity, higher = more binding, comparable within an allelic series)	13.5 upbm affinity estimate (log intensity, higher = more binding, comparable within an allelic series)	12.4 upbm affinity estimate (log intensity, higher = more binding, comparable within an allelic series)	12.6 upbm affinity estimate (log intensity, higher = more binding, comparable within an allelic series)	12.7 upbm affinity estimate (log intensity, higher = more binding, comparable within an allelic series)	14.3 upbm affinity estimate (log intensity, higher = more binding, comparable within an allelic series)	12.9 upbm affinity estimate (log intensity, higher = more binding, comparable within an allelic series)	8.47 upbm affinity estimate (log intensity, higher = more binding, comparable within an allelic series)	9.89 upbm affinity estimate (log intensity, higher = more binding, comparable within an allelic series)	12.7 upbm affinity estimate (log intensity, higher = more binding, comparable within an allelic series)	11.6 upbm affinity estimate (log intensity, higher = more binding, comparable within an allelic series)	9.06 upbm affinity estimate (log intensity, higher = more binding, comparable within an allelic series)	11.5 upbm affinity estimate (log intensity, higher = more binding, comparable within an allelic series)	10.7 upbm affinity estimate (log intensity, higher = more binding, comparable within an allelic series)	11.1 upbm affinity estimate (log intensity, higher = more binding, comparable within an allelic series)	10.2 upbm affinity estimate (log intensity, higher = more binding, comparable within an allelic series)	7.88 upbm affinity estimate (log intensity, higher = more binding, comparable within an allelic series)	13.6 upbm affinity estimate (log intensity, higher = more binding, comparable within an allelic series)	7.77 upbm affinity estimate (log intensity, higher = more binding, comparable within an allelic series)	8.56 upbm affinity estimate (log intensity, higher = more binding, comparable within an allelic series)
GCTAATTA	13.8 upbm affinity estimate (log intensity, higher = more binding, comparable within an allelic series)	13.6 upbm affinity estimate (log intensity, higher = more binding, comparable within an allelic series)	13.5 upbm affinity estimate (log intensity, higher = more binding, comparable within an allelic series)	13.6 upbm affinity estimate (log intensity, higher = more binding, comparable within an allelic series)	13 upbm affinity estimate (log intensity, higher = more binding, comparable within an allelic series)	14.3 upbm affinity estimate (log intensity, higher = more binding, comparable within an allelic series)	13.5 upbm affinity estimate (log intensity, higher = more binding, comparable within an allelic series)	8.53 upbm affinity estimate (log intensity, higher = more binding, comparable within an allelic series)	10.9 upbm affinity estimate (log intensity, higher = more binding, comparable within an allelic series)	13 upbm affinity estimate (log intensity, higher = more binding, comparable within an allelic series)	12.1 upbm affinity estimate (log intensity, higher = more binding, comparable within an allelic series)	10.5 upbm affinity estimate (log intensity, higher = more binding, comparable within an allelic series)	12.3 upbm affinity estimate (log intensity, higher = more binding, comparable within an allelic series)	11.4 upbm affinity estimate (log intensity, higher = more binding, comparable within an allelic series)	12.4 upbm affinity estimate (log intensity, higher = more binding, comparable within an allelic series)	11.2 upbm affinity estimate (log intensity, higher = more binding, comparable within an allelic series)	8.03 upbm affinity estimate (log intensity, higher = more binding, comparable within an allelic series)	13.8 upbm affinity estimate (log intensity, higher = more binding, comparable within an allelic series)	8.29 upbm affinity estimate (log intensity, higher = more binding, comparable within an allelic series)	8.71 upbm affinity estimate (log intensity, higher = more binding, comparable within an allelic series)
AATTAATA	12.2 upbm affinity estimate (log intensity, higher = more binding, comparable within an allelic series)	13.2 upbm affinity estimate (log intensity, higher = more binding, comparable within an allelic series)	12 upbm affinity estimate (log intensity, higher = more binding, comparable within an allelic series)	12.1 upbm affinity estimate (log intensity, higher = more binding, comparable within an allelic series)	12.3 upbm affinity estimate (log intensity, higher = more binding, comparable within an allelic series)	13.9 upbm affinity estimate (log intensity, higher = more binding, comparable within an allelic series)	12.5 upbm affinity estimate (log intensity, higher = more binding, comparable within an allelic series)	8.72 upbm affinity estimate (log intensity, higher = more binding, comparable within an allelic series)	9.56 upbm affinity estimate (log intensity, higher = more binding, comparable within an allelic series)	12.5 upbm affinity estimate (log intensity, higher = more binding, comparable within an allelic series)	11.3 upbm affinity estimate (log intensity, higher = more binding, comparable within an allelic series)	9.32 upbm affinity estimate (log intensity, higher = more binding, comparable within an allelic series)	11.4 upbm affinity estimate (log intensity, higher = more binding, comparable within an allelic series)	10.7 upbm affinity estimate (log intensity, higher = more binding, comparable within an allelic series)	10.8 upbm affinity estimate (log intensity, higher = more binding, comparable within an allelic series)	10.3 upbm affinity estimate (log intensity, higher = more binding, comparable within an allelic series)	8.02 upbm affinity estimate (log intensity, higher = more binding, comparable within an allelic series)	13.2 upbm affinity estimate (log intensity, higher = more binding, comparable within an allelic series)	8.27 upbm affinity estimate (log intensity, higher = more binding, comparable within an allelic series)	8.82 upbm affinity estimate (log intensity, higher = more binding, comparable within an allelic series)
